Compound activity from PubChem.
Hits are enriched below; roughly 1.4% of the tested compounds scored in any of these assays.
Sa ugtP lethal = kills S. aureus RN4220 lacking UgtP; S. aureus RN4220 ugtP deletion, OD600 growth, 16 h; 330,000 tested, 0.54% active; growth inhibition, % (test concentration not listed); in the data active = growth inhibition above about 68%
Sa RN4220 lethal = kills Staphylococcus aureus RN4220. S. aureus RN4220 growth, OD600, 16 h. 330,000 tested, 0.33% active. inhibition, % (concentration not given with the values); in the data active = inhibition above about 85%
PriA SSB inh = inhibitors of Klebsiella pneumoniae PriA binding to SSB C-terminal tail; AlphaScreen SSBct-PriA binding, biotinylated peptide; inhibition, % at 33 µM; 430,000 tested, 0.6% active; in the data active = inhibition mostly above about 37%, no sharp cut-off; inactive = mostly below about 20%
CCHF vOTU inh = CCHFV vOTU protease inhibition; Pep-AMC fluorescence; 370,000 tested, 0.55% active; inhibition, % at 11.5 µM; in the data active = inhibition above about 30%
Mtb hypoxia rep = inhibitors of hypoxia-regulated fluorescent reporter in Mycobacterium tuberculosis. M. tuberculosis hypoxia-regulated fluorescent reporter, fluorescence. fluorescence inhibition, % (test concentration not listed). 300,000 tested, 0.1% active; in the data active = fluorescence inhibition mostly above about 23%, no sharp cut-off; inactive = mostly below about 17%
Hits are given with their value; - = inactive; . = not tested or not shown; + = active, no number; ! = not active in a repeat.

SMILES	Sa ugtP lethal	Sa RN4220 lethal	PriA SSB inh	CCHF vOTU inh	Mtb hypoxia rep
O=[N+]([O-])c1cc(F)c(N2CCCCCC2)cc1N1CCc2ccccc2C1	.	.	55	.	.
COc1ccc(CCC(=O)NCCSc2ncc(-c3ccc(OC)cc3)[nH]2)cc1	.	.	38	.	.
O=C(Cn1nc(CNc2ccc(Cl)cc2)[n+]2c1CCCCC2)c1ccc(Br)cc1	98	89	-	-	.
CCOc1ccc(CC(=O)N2CCN(c3ccc(N4CCOCC4)nn3)CC2)cc1OCC	-	-	54	-	-
CCOc1ccc(/C=C/C(=O)c2cc(Br)ccc(=O)c2O)cc1	90	-	-	-	-
CCCCN(CC)S(=O)(=O)c1ccc(C(=O)Nc2nnc(-c3cccs3)o2)cc1	94.7	92.9	-	.	-
O=C(Nc1ccc(-c2ccc3nnc(-c4ccccn4)n3n2)cc1)c1ccc(Cl)nc1	.	.	-	.	.
O=C(COc1ccc(Cl)cc1Cl)Nc1nc2c(s1)CN(Cc1ccccc1)CC2	.	.	-	.	.
O=C(Nc1ccn2nccc2c1)c1ccc(C(F)(F)F)nc1	.	.	-	.	.
CC(C)(C)C(=O)OCc1nc(-c2ccc(Cl)cc2)cs1	92	-	-	-	-
COc1ccc(OC)c(NC(=O)Nc2c(O)ccc3ccccc23)c1	-	-	-	-	-
Cc1cc(C)n(CCNC(=O)c2c[nH]c(=O)n(Cc3ccccc3Cl)c2=O)n1	.	.	-	.	.
CC(C)(C)CC(=O)N1CCN(CCn2ccnc2)CC1	.	.	-	.	.
COC(=O)c1ccc2c(=O)n(CCC(=O)N3CCN(c4cccc(C)c4C)CC3)c(=S)[nH]c2c1	.	.	-	.	.
N#Cc1nc(-c2cccs2)oc1N1CCN(Cc2ccccc2)CC1	-	-	41	-	-
Cn1cccc1C(CNC(=O)c1ccc(C(C)(C)C)cc1)N1CCCC1 (centres undefined)	.	.	-	.	.
Cn1nc(N2CCC(C(=O)Nc3ncn[nH]3)CC2)ccc1=O	.	.	-	.	.
COCC(=O)Oc1c(Sc2c(F)c(F)c(F)c(F)c2F)c(C)nn1C(C)(C)C	.	.	-	.	.
CC(=O)c1ccc(C(=O)Nc2nnc(-c3ccc(Cl)cc3)o2)cc1	99	98	-	-	-
Cc1ccc(NC(=S)NN=C2CCCCc3ccccc32)cc1	+	-	-	.	-
O=C(NCCSc1ccccc1)c1ccc(Br)cc1	-	-	-	-	-
O=C(c1ccc(-n2cccc2)cc1)N1CCN(Cc2csc(-c3ccccc3)n2)CC1	.	.	29.0	.	.
COc1ccc(-c2nnc(SCc3nc4ccccc4s3)n2C(C)C)cc1	-	-	-	-	45
N#CC(=C(O)c1ccc([N+](=O)[O-])cc1)c1nc2ccccc2[nH]1	.	.	-	.	.
CC1=C(/C=C/C(C)=C/C=C/C(C)=C\C(=O)O)C(C)(C)CCC1	.	.	-	-	.
SMILES	Sa ugtP lethal	Sa RN4220 lethal	PriA SSB inh	CCHF vOTU inh	Mtb hypoxia rep
Cc1cc(N2C(=O)C(O)=C(C(=O)c3cc4ccccc4o3)C2c2ccc(OC(C)C)cc2)no1 (centres undefined)	100.2	100.4	-	-	-
CC(C)(C)c1ccc(OCCNC(=O)c2ncn[nH]2)cc1	-	-	57	-	.
O=c1c2c(-c3ccccc3)csc2nc2c3ccccc3c(NCCN3CCOCC3)nn12	-	91	-	-	41
N#Cc1nc(-c2ccc(Cl)cc2)oc1N1CCCCCC1	.	.	59.2	.	.
COC1(C)CC2C(CC1OC(=O)c1cc([N+](=O)[O-])cc([N+](=O)[O-])c1)C2(C)C (centres undefined)	-	-	73.8	-	-
Oc1ccc(Cl)c2cccnc12	98	97	-	-	-
COc1cc(C=NNC(=O)[C@H](Cc2c[nH]c3ccccc23)NC(=O)OCC(C)C)cc([N+](=O)[O-])c1O	-	-	-	.	-
COc1ccc(-c2csc3ncnc(SCC(=O)Nc4cccc(-c5nc6ccccc6s5)c4)c23)cc1	.	.	-	.	.
C=CCN(c1ccccc1)S(=O)(=O)c1cccc(C(=O)Nc2ccc(N3CCOCC3)cc2)c1	-	-	42.6	-	-
Oc1ccc(N=Nc2ccccc2C(F)(F)F)c2cccnc12	99	96	-	-	-
CC1(C)Cc2ccccc2C(COc2ccccc2)=N1	.	.	-	-	.
CCOC(=O)c1cn(C2CC2)c2c(F)c(NCCCN(C)C)c(F)cc2c1=O	-	-	-	-	-
Cc1[nH]n(C2=NCCS2)c(=O)c1N=Nc1cccc(C(F)(F)F)c1	99.2	99.4	-	-	-
O=C(CC(NCc1ccccn1)C(=O)O)Nc1ccccc1Cl (centres undefined)	-	-	96.6	-	-
C=C(C)COc1ccc(-c2[nH]ncc2-c2ccccc2)c(O)c1	84	-	-	-	-
CC(C)(C)c1cc(NCCCN2CCOCC2)n2ncc(-c3ccc(Cl)cc3)c2n1	.	.	-	.	.
CC1CCCN(C(=O)c2ccc3c(c2NCCO)C(=O)c2ccccc2C3=O)C1 (centres undefined)	-	-	64	-	.
CCOC(=O)Cc1csc(N=Cc2c(O)n(-c3ccc(C)c(C)c3)c(=O)c3ccccc23)n1	.	.	-	.	.
Cc1[nH]nc(-c2nn3c(-c4ccccn4)nnc3s2)c1Br	.	.	67.5	.	.
COc1cccc(-c2csc(=Nc3ccc(Cl)cc3)n2N2CCOCC2)c1	.	.	68.0	.	.
CCCCCCCCN1C(=O)[C@H](CC(=O)NCC2CCCCC2)C[C@@]2(C(=O)OC)CC(C)(C)CC=C12	.	.	.	-	.
CC(C)n1c2ccccc2c2cc([N+](=O)[O-])ccc21	.	.	-	-	.
COc1ccc2nc(NC(=O)Nc3ccccc3)sc2c1	-	-	-	-	-
O=C(N1CCN(c2ccccc2F)CC1)N(c1ccccc1)c1ccccc1	.	.	-	.	.
Oc1c(Cl)ccc2cccnc12	.	.	82	.	.
SMILES	Sa ugtP lethal	Sa RN4220 lethal	PriA SSB inh	CCHF vOTU inh	Mtb hypoxia rep
CCCOC(=O)c1ccc(-[n+]2c(-c3ccccc3)cc(-c3ccccc3)cc2-c2ccccc2)cc1	100	101	-	-	.
Cc1ccc(CON=CC2=C(Cl)c3ccccc3CC2)cc1	95.2	-	-	.	.
CN1CCc2c(sc(N=Cc3c[nH]c4ccccc34)c2C#N)C1	-	-	-	.	-
CCOc1cc(/C=N/O)cc(Br)c1OCc1ccc(Cl)cc1	.	.	.	-	.
O=C(/C=C/c1cccs1)Nc1nc(-c2ccc(I)cc2)cs1	.	.	-	.	.
COc1cnc(-c2ccccn2)nc1Oc1c(C)cccc1C	-	-	48.7	-	-
CN(C)C(CNc1ccc(C(F)(F)F)cc1[N+](=O)[O-])c1ccccc1 (centres undefined)	-	-	49	-	-
[O-][n+]1c2ccccc2c2n1CCN1CCOC21c1ccc(Cl)cc1 (centres undefined)	-	-	-	-	66
CC1CCc2c(N3CCC(O)CC3)c(F)cc3c(=O)c(C(=O)O)cn1c23 (centres undefined)	99	99	-	-	.
C(=NNc1nc2ccccc2[nH]1)c1c[nH]c2ccccc12	-	-	50	.	-
CC(=O)c1sc2nc(-c3cccs3)ccc2c1N	-	-	-	-	-
NC(=O)c1ccc(NCCc2cccs2)cc1	.	.	.	-	.
O=C(Nc1nc2c(s1)COCC2)c1ccc2c(c1)OCO2	.	.	-	.	.
COc1ccccc1-c1nnc(NC(=O)c2ccc(S(=O)(=O)N(C)Cc3ccccc3)cc2)o1	99.0	109.9	-	.	.
COc1ccc2ccccc2c1C1C=C(c2ccccc2)NC(=S)N1 (centres undefined)	.	.	36.0	.	.
Cc1ccc(C(=O)Oc2cc(N)n(S(=O)(=O)c3ccc(C)cc3)n2)cc1	-	-	-	-	-
COc1ccccc1-n1cc(-c2ccccc2)[nH]c1=S	-	-	-	-	-
CC(C)CS(=O)(=O)N[C@H]1CCN(c2nccs2)C1	.	.	-	.	.
Cc1cc(C)cc(C(=O)N2CCC3(CC2)NCCc2[nH]cnc23)c1	-	-	93.7	-	-
